From PubChem BioAssay
Hits are enriched below; roughly 12% of the tested compounds scored in any of these assays.
HP1b chromo inh: blocks HP1-beta chromodomain binding to methylated histone tails. Potency, µM (highest dose often 114 µM), inactives show at the top dose activity change, negative = inhibition, actives largely listed as inhibitors. P83916. actives 0.56% (n = 390,000). AlphaScreen HP1-beta / biotin-H3K9me3 peptide binding. AID 540317; also: nearly all actives have a fitted effect of over 70% in size
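AlphaScreen: HP1-beta (50 nM) preformed 30 min with biotin-H3(1-18)K9me3 peptide (50 nM) in PBS pH 7.4, 0.01% Tween-20. Compound added for 30 min at RT, then streptavidin donor/nickel chelate acceptor beads (10 ug/mL) for 30 min.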
BAZ2B block: BAZ2B (human) inhibition | Q9UIF8 | AlphaScreen BAZ2B-H3K14Ac peptide displacement | Potency, µM (highest dose often 114 µM), inactives show at the highest dose activity change, negative = inhibition, actives largely listed as inhibitors | actives 4.4% (n = 360,000); also: % is scaled to controls: 0 for no effect and ±100 for the full control effect; nearly all actives have a fitted effect of over 60% in size
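Inhibition is scored as reduced AlphaScreen emission. The BAZ2B/b-H3(5-23)K14Ac complex (50 nM each) in PBS pH 7.4, 0.01% Tween-20 meets compound (up to 110 uM) for 30 min at RT before bead addition.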
G9a block: inhibitors of human histone lysine methyltransferase G9a; actives 8.8% (n = 350,000); Q96KQ7; Potency, µM (titrated, usually from 102 µM), inactives show top-dose activity, negative = inhibition, usual class: inhibitors; G9a H3K9 monomethylation, AlphaScreen, 2 h; also: % is scaled to controls: 0 for no effect and ±100 for the full control effect; nearly all actives have a fitted effect of over 75% in size
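Enzyme 20 nM + cpd, 15 min RT; add b-H3K9 pep 500 nM / SAM 20 uM; 2 h RT; anti-H3K9me1 Ab 0.5 ug/mL + SA donor / anti-rabbit acceptor beads 20 ug/mL each, 10 min; AlphaScreen read.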
L3MBTL1 block: blocks human L3MBTL1 | AlphaScreen L3MBTL1–H3K9me1 peptide binding | actives 0.66% (n = 230,000) | Potency, µM (titrated, usually from 57.1 µM), for inactives: at the top dose activity, negative = inhibition, usual class: inhibitors; also: % is scaled to controls: 0 for no effect and ±100 for the full control effect; nearly all actives have a fitted effect of over 60% in size
Target sequence (Q9Y468 whole entry, looked up): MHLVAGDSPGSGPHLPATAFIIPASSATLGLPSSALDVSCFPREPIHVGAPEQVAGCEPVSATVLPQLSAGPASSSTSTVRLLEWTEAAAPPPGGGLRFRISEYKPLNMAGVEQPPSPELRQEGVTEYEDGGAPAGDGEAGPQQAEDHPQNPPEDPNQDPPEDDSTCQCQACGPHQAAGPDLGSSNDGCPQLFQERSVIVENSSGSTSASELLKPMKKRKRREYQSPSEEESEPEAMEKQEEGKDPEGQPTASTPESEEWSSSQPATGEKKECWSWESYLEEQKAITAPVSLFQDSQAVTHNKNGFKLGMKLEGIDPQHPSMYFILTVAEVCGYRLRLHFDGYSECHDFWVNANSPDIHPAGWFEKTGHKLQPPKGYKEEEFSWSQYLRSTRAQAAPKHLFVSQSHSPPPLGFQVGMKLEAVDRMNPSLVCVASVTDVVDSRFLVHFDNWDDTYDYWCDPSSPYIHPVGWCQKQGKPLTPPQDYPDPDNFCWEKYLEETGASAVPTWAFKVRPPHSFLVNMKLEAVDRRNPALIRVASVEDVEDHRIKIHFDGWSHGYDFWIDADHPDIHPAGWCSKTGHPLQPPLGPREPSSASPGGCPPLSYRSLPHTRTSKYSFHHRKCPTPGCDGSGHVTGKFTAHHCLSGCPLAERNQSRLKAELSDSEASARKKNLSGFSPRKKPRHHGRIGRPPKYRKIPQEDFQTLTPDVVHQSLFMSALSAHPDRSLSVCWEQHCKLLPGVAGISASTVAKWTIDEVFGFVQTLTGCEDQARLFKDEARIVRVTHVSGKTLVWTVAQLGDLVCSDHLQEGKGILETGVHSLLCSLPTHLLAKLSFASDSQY
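AlphaScreen proximity signal between nickel-chelate acceptor and streptavidin donor beads (final 10 ug/mL) reports binding of 50 nM L3MBTL1 to 75 nM biotin-H3 K9me1 peptide; complex incubated with compounds 30 min at room temperature; cefsulodin titration as control.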
JMJD2A Tudor inh: blocks the human JMJD2A Tudor domain | actives 4.4% (n = 390,000) | Potency, µM (top dose mostly 114 µM), without a hit: at the highest dose activity change, negative = inhibition, actives largely listed as inhibitors | O75164 | AlphaScreen JMJD2A-Tudor / H3K4me3 peptide binding; also: % is scaled to controls: 0 for no effect and ±100 for the full control effect; nearly all actives have a fitted effect of over 50% in size
Sfp PPTase inh: inhibitors of Bacillus subtilis Sfp phosphopantetheinyl transferase | Potency, µM, for the others: largest response in the series, negative = inhibition, actives largely listed as inhibitors | Biochemical Sfp PPTase activity, qHTS | actives 3.5% (n = 310,000) | Q9F4F7;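 also: the enzyme is Sfp with the accession as filed and its product quenches rhodamine fluorescence; 0% = enzyme reaction without inhibitor and -100% = no enzyme wells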
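Compounds were incubated with enzyme (final 15 nM) for 15 min at room temperature before substrate addition started the reaction. Fluorescence at 525 nm excitation, 598 nm emission was recorded immediately and after 30 minutes.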
Numbers without * were called inactive; [ ] = remark or other dose. Calls follow the shape of the dose curve; as a rule, active = well fitted curve in the direction sought with a large enough effect; inconclusive = small, poorly fitted or top-dose-only effect, or another doubt; inactive = no such curve, though single readings can be large; an effect the other way counts as inactive or inconclusive. Potency is read from the fitted curve at half-maximal effect.

c1cc[n+](CCC[n+]2ccccc2)cc1 was read as HP1b chromo inh 11%, BAZ2B block 0%, G9a block 11µM*, JMJD2A Tudor inh inconclusive and Sfp PPTase inh 9%.
CC(=O)Nc1ccc(NC2CCCCC2NS(=O)(=O)c2ccc(Cl)cc2)cc1 (stereo not drawn) was read as HP1b chromo inh 7%, BAZ2B block -34%, G9a block 40µM*, JMJD2A Tudor inh -7% and Sfp PPTase inh 15%.
Screening Cc1nnc(NC(=O)c2nc(SCc3ccccc3F)ncc2Cl)s1 returned HP1b chromo inh 64%, BAZ2B block 15%, G9a block 12%[59 µM] and JMJD2A Tudor inh -14%.
`O=C(O)c1cccc(N/N=C/c2ccc(-c3ccccc3)cc2)c1` gave HP1b chromo inh 15%, G9a block 25µM*, JMJD2A Tudor inh -29% and Sfp PPTase inh -10%.
`CN(C)S(=O)(=O)c1ccc(Cl)c(C(=O)NNC(=O)c2ccc3c(c2)OCO3)c1` gave HP1b chromo inh 75%, BAZ2B block 0%, G9a block -9%[12.7 µM], L3MBTL1 block 5% and JMJD2A Tudor inh -2%.
Cc1cccc(/C=C(\C(=O)C(=O)O)c2ccc3ccccc3n2)c1 was read as HP1b chromo inh 63%, G9a block inconclusive, L3MBTL1 block 14%, JMJD2A Tudor inh -10% and Sfp PPTase inh -3%.
`COc1ccc(C(c2c(O)nc[nH]c2=O)c2c(O)nc[nH]c2=O)cc1` gave HP1b chromo inh 16%, BAZ2B block -23%, G9a block 1%, JMJD2A Tudor inh -9% and Sfp PPTase inh 24%.
O=[N+]([O-])c1ccc(-c2nc(-c3cccs3)c(-c3cccs3)[nH]2)cc1 was read as HP1b chromo inh inconclusive, BAZ2B block -4%, L3MBTL1 block inconclusive, JMJD2A Tudor inh 20µM* and Sfp PPTase inh 4%.
`CCOC(=O)Cc1csc(SCC(=O)NC2CCS(=O)(=O)C2)n1` (stereo not drawn) gave HP1b chromo inh 47%, BAZ2B block -5%, G9a block 5%[12.7 µM], L3MBTL1 block 8% and JMJD2A Tudor inh 0%.
For Cn1c(SCC(=O)Nc2ccc3nc(SCC(=O)N4CCCC4)sc3c2)nnc1-c1ccccc1 the results were HP1b chromo inh 17%, BAZ2B block 56µM*, G9a block inconclusive, L3MBTL1 block inconclusive, JMJD2A Tudor inh inconclusive and Sfp PPTase inh -22%.
For CCOc1ccc(C2CC(=O)n3nc(-c4ccc(C)cc4)nc3S2)cc1 (stereo not drawn) the results were HP1b chromo inh 24%, BAZ2B block 2%, G9a block inconclusive and JMJD2A Tudor inh -2%.
`Cc1cccc(N(C)C(=O)Cc2c(C(=O)O)[nH]c3ccccc23)c1` gave HP1b chromo inh 33%, BAZ2B block -3%, G9a block 1%[59 µM] and JMJD2A Tudor inh -16%.
Screening O=C(/C=C/c1ccncc1)c1cc(Cl)ccc1O returned HP1b chromo inh inconclusive, BAZ2B block 45µM*, G9a block 22µM*, L3MBTL1 block -24%, JMJD2A Tudor inh 35µM* and Sfp PPTase inh -26%.
For O=C(NCC(=O)N1CCN(c2ncccn2)CC1)c1ccccc1OC(F)F the results were HP1b chromo inh 27%, L3MBTL1 block 4% and JMJD2A Tudor inh 2%.
`O=S(=O)(NCC(c1ccco1)N1CCN(c2ccccc2F)CC1)c1ccccc1` (stereo not drawn) gave HP1b chromo inh -5%, BAZ2B block -31%, G9a block 1%[59 µM], L3MBTL1 block -6%, JMJD2A Tudor inh -34% and Sfp PPTase inh 13%.
For COc1cccc(CN(C)C(=O)CSC(C)C(=O)Nc2cc(C)on2)c1OC (stereo not drawn) the results were HP1b chromo inh 23%, BAZ2B block 7%, G9a block 13%[12.7 µM], L3MBTL1 block 6% and JMJD2A Tudor inh -17%.
For O=[N+]([O-])c1cccc(/C([O-])=C(/C(=S)Nc2ccccc2)[n+]2ccccc2)c1 the results were HP1b chromo inh -19%, BAZ2B block -23%, G9a block 10µM*, L3MBTL1 block 4%, JMJD2A Tudor inh inconclusive and Sfp PPTase inh inconclusive.
O=C1c2ccccc2C(=O)N1c1cccc2ncccc12 was read as JMJD2A Tudor inh 89µM*.
`COc1ccccc1CNc1nc(-c2ccc(C(=O)N(C)C)cc2)nc2ccccc12` gave G9a block 5%[0.501 µM] and Sfp PPTase inh -11%.
Screening Nc1ccccc1SCC(=O)Nc1ccc(N2CCOCC2)cc1 returned HP1b chromo inh 27%, BAZ2B block -32%, G9a block 45µM*, L3MBTL1 block -1%, JMJD2A Tudor inh -14% and Sfp PPTase inh 6%.
`CC(=O)OC1CCC2(C)C(CCC3(C)C2C(=O)C=C2C4CC(C)(C(=O)OCCN5CCCCC5)CCC4(C)CCC23C)C1(C)C` (stereo not drawn) gave Sfp PPTase inh 0%.
`COC(=O)C(O)(CC(=O)Nc1cc(OC)c(OC)c(OC)c1)C(F)(F)F` (stereo not drawn) gave HP1b chromo inh 15%, BAZ2B block -1%, G9a block -15%[59 µM], L3MBTL1 block -2%, JMJD2A Tudor inh 0% and Sfp PPTase inh -1%.
Screening O=[N+]([O-])c1cccc(Cl)c1N1CCOCC1 returned HP1b chromo inh -12%, BAZ2B block -9%, G9a block 14%, L3MBTL1 block -1%, JMJD2A Tudor inh -21% and Sfp PPTase inh -9%.
CCC1=C2CC[C@H]3C(=O)N(c4ccccc4)C(=O)[C@H]3[C@H]2[C@@]2(Cc3ccccc3)C(=NCCc3c[nH]c4ccccc34)OC(=O)N2C1=O was read as Sfp PPTase inh 28%.
Screening c1coc(C2=Nc3cccc4cccc(c34)N2)c1 returned HP1b chromo inh inconclusive, BAZ2B block inconclusive, G9a block 40µM*, L3MBTL1 block -12%, JMJD2A Tudor inh -29% and Sfp PPTase inh -26%.
CC(OC(=O)Cc1ccc(Cl)cc1)C(=O)NC1CCCCC1C (stereo not drawn) was read as HP1b chromo inh 41%, BAZ2B block -3%, G9a block -20%, L3MBTL1 block 7% and JMJD2A Tudor inh -1%.
`COc1ccc(NC(=S)NCCc2ccc(S(N)(=O)=O)cc2)c(OC)c1` gave HP1b chromo inh 26%, BAZ2B block 2%, G9a block 35µM*, JMJD2A Tudor inh 5%[11.4 µM] and Sfp PPTase inh inconclusive.
